# Source: PubChem BioAssay (Tox21)
# Records with an inconclusive call do not appear. Activity calls are given as the source filed them. Calls follow the shape of the dose curve; as a rule, active = well fitted inhibition curve with a large enough effect in the signal ratio in the repeat runs (not every such curve was filed as active); inconclusive = weak or mixed curves, or effect the other way; inactive = flat fitted curve, though single readings scatter; the % refers to the signal ratio.
# Assay: cAMP Responsive Elements (CRE) small molecule antagonists, cell-based qHTS assay (AID 1963591)
# Conditions: CRE-bla HEK293T, beta-lactamase FRET ratio; series mostly up to 92.4 µM; activity change, negative = inhibition: at the top concentration
# Text: U.S. Tox21 Program National Center for Advancing Translational Sciences [NCATS] Division of Preclinical Innovation [DPI] U.S. Environmental Protection Agency [EPA] National Institutes of Environmental Health Sciences [NIEHS] National Toxicology Program [NTP] U.S. Food and Drug Administration [FDA] Tox21 Assay Overview: CREB (cyclic-AMP Responsive Element Binding Protein) is a cellular transcription factor. It binds to certain DNA sequences called cAMP Responsive Elements (CRE) and regulates the transcription of the genes. […] This cell line can be used to find agonists/antagonists of the cyclic AMP signaling pathway. The activation of the report gene under culture conditions can be detected by fluorescence intensity. This cell line has been used to screen the Tox21 10K compound library to […].
# Tox21 Assay Protocol Summary: CRE-bla Hek 293T cells were suspended in assay medium (DMEM containing 10% dialyzed FBS, 0.1 mM NEAA, 1 mM sodium pyruvate and 25 mM HEPES) and dispensed at 2,000 cells/4 uL /well into 1536-well black wall/clear bottom plates using a Multidrop Combi (ThermoFisher Scientific, Waltham, MA) dispenser. After the assay plates were incubated at 37 C/5% CO2 for 18 hrs, 23 nL of compounds dissolved in DMSO, positive controls or DMSO only was transferred to the assay plate by a pintool workstation (Kalypsys, San Diego, CA), followed by addition of 1 […] uL of 1.25uM NKH477 (0.25 uM as final concentration) in assay medium using a Flying Reagent Dispenser (Aurora Discovery, San Diego, CA). The plates were incubated at 37 C and 5% CO2 for 3 hrs. Then 1 uL of LiveBLAzer B/G FRET substrate (Invitrogen, Carlsbad, CA) was added to each well using Bioraptr Flying Reagent Dispenser (FRD, Aurora Discovery, San Diego, CA). The plates were incubated at room temperature for 2 h.
# % is scaled to controls: 0 for no effect and ±100 for the full control effect.
row,SMILES,"activity change, negative = inhibition"
1,CCCCCCC(=O)OCC,-2.71% (inactive)
2,C=CCSSCCC,4.58% (inactive)
3,CC(C)C(=O)Nc1cccc(C(F)(F)F)c1,8.08% [at 42.4 µM] (inactive)
4,COc1cc(C(=O)NC2CCCNC2)cc(OC)c1OC (stereo not given),8.45% [at 42.4 µM] (inactive)
5,CN1CCN(c2c(F)cc3c(=O)c(C(=O)O)cn4c3c2OCN4C)CC1,-9.33% [at 18.9 µM] (inactive)
6,NC(=O)c1ncn([C@@H]2O[C@H](CO)[C@@H](O)[C@H]2O)c1N,7.89% [at 42.4 µM] (inactive)
7,Cc1cc(S(=O)(=O)O)c(N)cc1Cl,5.18% (inactive)
8,CC(C)CCCCCCOC(=O)CCCCC(=O)OCCCCCCC(C)C,-14.5% (inactive)
9,COc1cc(OC)nc(NC(=O)NS(=O)(=O)Nc2ccccc2C(=O)N(C)C)n1,6.98% (inactive)
10,Cc1c(N)cccc1Cl,0.31% (inactive)
11,Nc1c2c(nc3c1CCC3)CCCC2,-8.48% [at 42.4 µM] (inactive)
12,CN1CCN(C(c2ccccc2)c2ccccc2)CC1,-1.69% [at 42.4 µM] (inactive)
13,O=C1OC(OC(=O)c2cccnc2Nc2cccc(C(F)(F)F)c2)c2ccccc21 (stereo not given),-5.9% [at 42.4 µM] (inactive)
14,CN(C)CCN1CCOCC1,-1.81% (inactive)
15,O=C(Oc1ccccc1)c1ccccc1C(=O)Oc1ccccc1,-3.66% (inactive)
16,N[C@H](C(=O)O)[C@@H](O)c1ccc(O)c(O)c1,-11.4% [at 42.4 µM] (inactive)
17,CC(C)(O)c1coc(S(=O)(=O)NC(=O)Nc2c3c(cc4c2CCC4)CCC3)c1,1.79% (inactive)
18,Nc1ccc(C(=O)NCC(=O)O)cc1,-2.6% [at 42.4 µM] (inactive)
19,CCOC(=O)[C@H](CCc1ccccc1)N[C@@H](C)C(=O)N1CCC[C@H]1C(=O)O,2.27% [at 42.4 µM] (inactive)
20,CCCCCCCCN,-13.6% (inactive)

row,SMILES,"activity change, negative = inhibition"
1,CCOC(=O)[C@H](C)O,-6.45% (inactive)
2,Cc1cc(=O)[nH]c(=O)[nH]1,2.64% (inactive)
3,Cc1c(Cn2ccnc2)c2ccccc2n1CCC(=O)O,0.817% [at 42.4 µM] (inactive)
4,C=C1CC[C@H]2O[C@]2(C)CC[C@@H]2[C@@H]1CC2(C)C,-2.13% (inactive)
5,CC(C)(C)C(=O)Oc1ccc(S(=O)(=O)Nc2ccccc2C(=O)NCC(=O)O)cc1,-2.34% [at 42.4 µM] (inactive)
6,CC1=C(C)C(=O)C(CCCCC#CCCCC#CCO)=C(C)C1=O,-3.08% [at 42.4 µM] (inactive)
7,CCc1nccnc1CC,-3.19% [at 18.9 µM] (inactive)
8,C/C=C(\C)C(=O)OCCC(C)CCC=C(C)C (stereo not given),-2.09% (inactive)
9,FC(F)(F)c1ccc(Cl)cc1Cl,0.744% (inactive)
10,CC(C)c1ccc(C#N)cc1,-3.58% (inactive)
11,O=C(O)CCCc1ccccc1,3% [at 42.4 µM] (inactive)
12,CCN(CC)CCNC(=O)c1cc(S(C)(=O)=O)ccc1OC,-0.237% [at 42.4 µM] (inactive)
13,CCOC(C)=O,-5.32% (inactive)
14,Cc1ccc(=O)n(-c2ccccc2)c1,1.13% [at 42.4 µM] (inactive)
15,CCOC(=O)COc1ccc(C)cc1,0.855% (inactive)
16,CN(C(=O)C(Cl)Cl)c1ccc(OC(=O)c2ccco2)cc1,-1.08% [at 42.4 µM] (inactive)
17,Cc1[nH]cnc1CN1CCc2c(c3ccccc3n2C)C1=O,9.97% [at 42.4 µM] (inactive)
18,CC[N+](C)(CC)CCOC(=O)C(O)(c1ccccc1)C1CCCCC1 (stereo not given),13.6% [at 42.4 µM] (inactive)
19,CN(C)CCc1c[nH]c2ccc(CS(=O)(=O)N3CCCC3)cc12,-7.06% [at 42.4 µM] (inactive)
20,CC[C@@H](CO)NCCN[C@@H](CC)CO,2% [at 42.4 µM] (inactive)
